In all, about 10,000 compounds went through this assay and about 320 (3.2%) were called active. The sample holds actives, similar compounds and a random draw of the others, so the mix is not that of the screen. A number with no mark means an inactive call. Rule as the data show it: active = CPE inhibition mostly above about 9.1% (no sharp cut-off); inactive = mostly below about 7.2%.
test: antivirals protecting cells from dengue CPE – CPE readout, HTS (AID 540333); details: Dengue virus CPE inhibition in host cells, at 20 µM; hits give high values

Row | SMILES | CPE inhibition
1 | O=C(Nc1cccc2nsnc12)c1cccnc1Cl | inactive
2 | Cc1ccc(NC(=O)c2cc3c(s2)CCCC3)cc1S(=O)(=O)Nc1ccccc1Cl | 1.93%
3 | COc1ccc(/C(O)=C2/C(=O)C(=O)N(CCCN(C)C)C2c2cccc(Cl)c2)cc1OC (stereo unspecified) | 0.13%
4 | CCSc1nnc(CNC(=O)C23CC4CC(CC(C4)C2)C3)n1Cc1ccccc1 | 0.79%
5 | CNC(=S)N(CCc1ccc(OC)c(OC)c1)Cc1cc2c(C)cc(C)cc2[nH]c1=O | inactive
6 | O=C1CN(C(=O)COc2ccc(Br)cc2F)c2ccccc2N1 | inactive
7 | CC1CC(=O)N(c2ccc(NCc3ccc(Cl)cc3)c([N+](=O)[O-])c2)C1=O (stereo unspecified) | 0.275%
8 | O=C(CSCc1ccc([N+](=O)[O-])cc1)NC1CC1 | 2.12%
9 | CC(C)(C)NC(=O)C(c1c[nH]c2ccccc12)N(C(=O)Cn1nnc(-c2ccc(Cl)cc2)n1)c1ccccc1F (stereo unspecified) | 17.2% (active)
10 | O=C1c2cccc(OCc3ccc(F)cc3)c2CCN1Cc1ccc(F)cc1 | 7.61%
11 | CC1(C(=O)NCCc2c[nH]c3ccccc23)C=CCN1C(=O)c1ccccc1 (stereo unspecified) | 1.21%
12 | CCC(C)c1ccccc1NC(=O)COC(=O)c1ccc2[nH]c3c(c2c1)CCCC3 (stereo unspecified) | 25.9% (active)
13 | CCOCCCNC(=O)/C(C#N)=C/c1ccc(-c2ccc(S(=O)(=O)N3CCOCC3)cc2)o1 | 0.33%
14 | Cc1ccc(NC(=O)CSc2nnc(-c3cccs3)o2)cc1S(=O)(=O)N1CCCCC1 | inactive
15 | C/C(=N\Nc1ccccn1)c1ccc(S(=O)(=O)NCc2ccco2)cc1 | inactive
16 | Cn1cc([N+](=O)[O-])c(C(=O)N/N=C/c2ccc([N+](=O)[O-])cc2)n1 | 0.11%
17 | COC(=O)c1ccc(Oc2c(Cl)cccc2[N+](=O)[O-])cc1 | 0.625%
18 | O=C(CN1C2=NCCCN2c2ccccc21)c1cccc(Br)c1 | 4%
19 | O=C(C[n+]1cccc(CNC(=O)c2ccc(OC(F)F)cc2)c1)Nc1cccc(C(F)(F)F)c1 | 0.165%
20 | CCCCCCn1nc(C(=O)Nc2nc3c(s2)CCCC3)c2ccccc2c1=O | 29% (active)
21 | CCC1Nc2ncnc(N3CCOCC3)c2N(Cc2ccc(Cl)cc2)C1=O (stereo unspecified) | 0.26%
22 | CCC(=O)NC(Nc1nc(C)cs1)(C(=O)OC)C(F)(F)F (stereo unspecified) | 0.32%
23 | Cc1ccccc1OCC(=O)N1N=C(c2cccnc2)CC1(O)C(F)(F)F (stereo unspecified) | inactive

Row | SMILES | CPE inhibition
24 | COc1cc(NC(=O)CSc2nc3c(C)ccc(C)c3cc2C)c(C(=O)O)cc1OC | inactive
25 | CCOC(=O)[C@H]1[C@H]2COc3ccccc3[C@@H]2N2C(=O)c3ccc(C)cc3NC(=O)[C@@]12C | inactive
26 | O=[N+]([O-])c1ccc(CSc2nnc(Cc3ccccc3)n2-c2ccc(F)cc2)cc1 | 3.26%
27 | CC1(c2nnc(Cc3ccccc3)o2)CC(c2ccccc2F)=NO1 (stereo unspecified) | inactive
28 | Cc1ccc2[nH]c(=O)cc(C(=O)OCC(=O)c3ccccc3)c2c1 | inactive
29 | O=C(COC(=O)C12CC3CC(CC(C3)C1)C2)Nc1ccc([N+](=O)[O-])cc1Br | inactive
30 | CC(C)OC(=O)/C(=C/c1ccc(Br)cc1)NC(=O)c1ccco1 | inactive
31 | O=S(=O)(c1ccc(-c2csc(Nc3ccc(Br)cc3)n2)cc1)N1CCCC1 | 5.89%
32 | O=C(CNc1cc(S(=O)(=O)N2CCCC2)ccc1OCC(F)(F)F)Nc1cccc(C(F)(F)F)c1 | 15.3% (active)
33 | Cc1ccc(NC(=O)CSc2ncnc3ccccc23)cc1S(=O)(=O)N1CCCCC1 | 2.42%
34 | O=C1NC(c2ccc(-c3ccccc3[N+](=O)[O-])o2)C(C(=O)c2ccc(Cl)cc2)C(O)(C(F)(F)F)N1 (stereo unspecified) | 30.5% (active)
35 | COc1ccc(C(=O)n2cc(C(=O)c3cc(C)ccc3O)cn2)cc1OC | 14.3% (active)
36 | COc1ccc(C)cc1NC(=O)c1cc2c(s1)CCC2 | inactive
37 | COc1cc(SC)ccc1C(=O)NCCc1ccccc1 | 0.785%
38 | CN(CC(=O)Nc1ccc(Cl)cc1)c1ccc(S(=O)(=O)N2CCCCC2)cc1[N+](=O)[O-] | 13% (active)
39 | Cc1cccn2c(=O)c(/C=C(\C#N)C(=O)NCc3ccco3)c(N3CCCC(C)C3)nc12 (stereo unspecified) | 11.3% (active)
40 | Cc1cccc(OCCC(=O)Nc2ccc(C)c(S(=O)(=O)N3CCCCC3)c2)c1 | 16.7% (active)
41 | O=C(N=Nc1c(O)n(Cc2ccccc2)c2ccccc12)c1ccc(O)cc1 | 16.3% (active)
42 | COC(=O)c1ccc(C(=O)NC(=S)Nc2nc3c(s2)CCCC3)cc1 | 0.85%
43 | Cc1cccc(-c2nc(Nc3ccc(N4CCOCC4)cc3)c3ccccc3n2)c1 | inactive
44 | Cc1ccc(NS(=O)(=O)c2ccc3c(c2)C(=O)c2ccccc2C3=O)c(C)c1 | 4.82%
45 | Nc1cc(Cl)ccc1C(=O)OCC(=O)NC(=O)NCc1ccccc1 | 19.5% (active)
46 | Cc1ccc(NC(=O)c2cnccn2)cc1S(=O)(=O)N(C)C | 1.06%

Source: PubChem BioAssay AID540333 (Southern Research Specialized Biocontainment Screening …, 2011)
